# In publication PMC5540273 (PLoS ONE, 2017):
# Tests used:
# Conditions in all cases: concentration: 1 μM,replicates: in singlicate; n = 1
# CSNK1G1 = test system: CSNK1G1
# CSNK1G2 = test system: CSNK1G2
# CSNK1G3 = test system: CSNK1G3
# CSNK2A1 = test system: CSNK2A1
# CSNK2A2 = test system: CSNK2A2
# CTK = test system: T1, CTK
# T1 construct: gene MATK
# DAPK1 = test system: DAPK1
# DAPK2 = test system: DAPK2
# DAPK3 = test system: DAPK3
# DCAMKL1 = test system: T2, DCAMKL1
# T2 construct: gene DCLK1
# 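Further: KINOMEscan kinase panel screen.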
Structure (SMILES),%Inh (CSNK1G1) [%],%Inh (CSNK1G2) [%],%Inh (CSNK1G3) [%],%Inh (CSNK2A1) [%],%Inh (CSNK2A2) [%],%Inh (CTK) [%],%Inh (DAPK1) [%],%Inh (DAPK2) [%],%Inh (DAPK3) [%],%Inh (DCAMKL1) [%]
OCCn1cc(-c2cnc3nnn(Cc4ccc5ncccc5c4)c3n2)cn1,1,0,9,0,0,0,0,0,0,66
COc1cc(Nc2nccc(N3CCC(NC(=O)c4cccc(C#N)c4)C3)n2)cc(OC)c1OC (stereo not shown) [GSK1379751],0,0,7,0,0,0,0,0,6,5
N#Cc1cccc(C(=O)NC2CCN(c3ccnc(Nc4ccc(F)cc4)n3)C2)c1 (stereo not shown) [GSK1379708],0,4,6,0,0,0,0,0,11,0
O=C(Nc1cccc(C(F)(F)F)c1)c1cccc(Oc2ccc3nccn3n2)c1,1,10,1,0,0,69,0,0,0,0
COc1cc2c(Nc3ccc(NC(=O)c4ccccc4)cc3)ncnc2cc1OCCCN1CCOCC1 [GSK301329],0,0,3,9,14,32,0,0,0,13
Cn1ccc2ncnc(Oc3ccc(NC(=O)Nc4cccc(C(F)(F)F)c4)c(F)c3)c21,9,20,0,0,0,0,1,0,13,12
CC(C)S(=O)(=O)N1CCN(Cc2ccc3c(c2)nc(NC(=O)c2ccsc2)n3C[C@H](O)c2ccccc2)CC1 [GW635815],16,5,20,6,37,0,0,0,31,0
